# Source: article PMC5540273 (PLoS ONE, 2017)
# System: CSNK1G1
# Settings: concentration: 1 μM,replicates: in singlicate; n = 1
# 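Also: KINOMEscan kinase panel screen.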
row,SMILES,%Inh [%]
1,C[C@@H]1CCN(C(=O)CC#N)C[C@@H]1N(C)c1ncnc2[nH]ccc12,15
2,CC(C)Nc1cc(-c2ccc3c(N)n[nH]c3c2)nc(N)n1 [GSK2221681],0
3,CCN(CC)CCCCNc1ncc2cc(-c3c(Cl)cccc3Cl)c(NC(=O)NC(C)(C)C)nc2n1,10
4,Cl.Oc1cc(-c2nc(-c3ccccc3)[nH]c2-c2ccncc2)ccc1Cl [SB-386023],0
5,C[C@H]1Oc2cc(cnc2N)-c2c(nn(C)c2C#N)CN(C)C(=O)c2ccc(F)cc21,0
6,Cl.Cl.Nc1nc(-c2ccc3c(N)n[nH]c3c2)cc(N2CCCC(NC(=O)c3ccccc3)C2)n1 (stereo not drawn) [GSK2286775],0
7,Cc1cc2cn[nH]c2cc1-c1cccc2c(N)c(C(N)=O)nnc12,12
8,CCn1c(-c2nonc2N)nc2c(C#CC(C)(C)O)nc(OCCN)cc21.Cl.Cl [GSK902056],0
9,C=CC(=O)Nc1cc2c(Nc3ccc(F)c(Cl)c3)ncnc2cc1OCCCN1CCOCC1 [GW781483],0
10,Nc1nc(Nc2ccccc2)cc(-c2ccc3c(N)n[nH]c3c2)n1 [GSK2225749],2
11,Cc1cc(C(=O)Nc2ccc(Oc3ccc4nc(NC(=O)C5CC5)cn4n3)cc2)nn1-c1ccccc1,6
12,C[C@@H](Oc1cc(-c2cnn(C3CCNCC3)c2)cnc1N)c1c(Cl)ccc(F)c1Cl,8
13,NC(=O)c1cc(-c2ccccc2)cc2c(C3CCNCC3)c[nH]c12 [GSK301362],3
14,Cc1occc1-c1nc(N)c(OC[C@@H](N)Cc2c[nH]c3ccccc23)cc1-c1cc2c(C)n[nH]c2cn1 [GSK1660450],79
15,Cc1n[nH]c2ccc(-c3cc(OC[C@@H](N)Cc4ccccc4)cnc3-c3ccoc3)cc12.O=C(O)C(F)(F)F.O=C(O)C(F)(F)F [GSK507358],71
16,Cc1ccc(-n2nc(C(C)(C)C)cc2NC(=O)Nc2ccc(OCCN3CCOCC3)c3ccccc23)cc1 [GW839464],1
17,COc1ccc(C[C@@H](CN)NC(=O)c2cc(Br)c(-c3ccnc4[nH]ccc34)s2)cc1.Cl.Cl [GSK1389063],33
18,O=C(NCCNc1ccnc(NCc2ccc(F)cc2)n1)c1cc2ccccc2s1 [GSK1379944],32
19,CCN(CC)CCOc1ccc(Nc2ncc3cc(-c4c(Cl)cccc4Cl)c(=O)n(C)c3n2)cc1 [SB-601273],38
20,CN(C)CCOc1ccc(-c2cc(-c3c[nH]nc3-c3ccccn3)ccn2)cc1 [GW835314],14
21,Cl.Cl.NC[C@H](Cc1ccc(C(F)(F)F)cc1)NC(=O)c1cc(Br)c(-c2ccnc3[nH]ccc23)s1 [GSK1487252],0
22,CNC(=O)c1ccccc1Sc1ccc2c(/C=C/c3ccccn3)n[nH]c2c1,0
23,CN(C)CC(O)COc1ccc(Nc2nccc(-c3cnn4nc(N5CCOCC5)ccc34)n2)cc1 (stereo not drawn) [GW767488],16
24,Cl.Cl.NC[C@H](CC1CCCCC1)NC(=O)c1cc(Br)c(-c2ccnc3[nH]ccc23)s1 [GSK1581427],6
25,Cc1ccc2c(-c3ccncc3)c(-c3ccc(F)cc3)nn2c1.Cl [GW461484],30
26,O=C(NCCCN1CCOC1=O)c1cnc(NCc2cc(Cl)ccc2Cl)nc1NC1CCCC1,0
27,CC(C)N1C(=O)Cc2cc(Nc3ncc(C(F)(F)F)c(NCc4cccc(S(C)(=O)=O)c4)n3)ccc21,0

# System: CSNK1G2
# Settings: concentration: 1 μM,replicates: in singlicate; n = 1
row,SMILES,%Inh [%]
1,C[C@@H]1CCN(C(=O)CC#N)C[C@@H]1N(C)c1ncnc2[nH]ccc12,0
2,CC(C)Nc1cc(-c2ccc3c(N)n[nH]c3c2)nc(N)n1 [GSK2221681],2
3,CCN(CC)CCCCNc1ncc2cc(-c3c(Cl)cccc3Cl)c(NC(=O)NC(C)(C)C)nc2n1,0
4,Cl.Oc1cc(-c2nc(-c3ccccc3)[nH]c2-c2ccncc2)ccc1Cl [SB-386023],0
5,C[C@H]1Oc2cc(cnc2N)-c2c(nn(C)c2C#N)CN(C)C(=O)c2ccc(F)cc21,27
6,Cl.Cl.Nc1nc(-c2ccc3c(N)n[nH]c3c2)cc(N2CCCC(NC(=O)c3ccccc3)C2)n1 (stereo not drawn) [GSK2286775],0
7,Cc1cc2cn[nH]c2cc1-c1cccc2c(N)c(C(N)=O)nnc12,13
8,CCn1c(-c2nonc2N)nc2c(C#CC(C)(C)O)nc(OCCN)cc21.Cl.Cl [GSK902056],0
9,C=CC(=O)Nc1cc2c(Nc3ccc(F)c(Cl)c3)ncnc2cc1OCCCN1CCOCC1 [GW781483],1
10,Nc1nc(Nc2ccccc2)cc(-c2ccc3c(N)n[nH]c3c2)n1 [GSK2225749],0
11,Cc1cc(C(=O)Nc2ccc(Oc3ccc4nc(NC(=O)C5CC5)cn4n3)cc2)nn1-c1ccccc1,0
12,C[C@@H](Oc1cc(-c2cnn(C3CCNCC3)c2)cnc1N)c1c(Cl)ccc(F)c1Cl,0
13,NC(=O)c1cc(-c2ccccc2)cc2c(C3CCNCC3)c[nH]c12 [GSK301362],0
14,Cc1occc1-c1nc(N)c(OC[C@@H](N)Cc2c[nH]c3ccccc23)cc1-c1cc2c(C)n[nH]c2cn1 [GSK1660450],74
15,Cc1n[nH]c2ccc(-c3cc(OC[C@@H](N)Cc4ccccc4)cnc3-c3ccoc3)cc12.O=C(O)C(F)(F)F.O=C(O)C(F)(F)F [GSK507358],90.6
16,Cc1ccc(-n2nc(C(C)(C)C)cc2NC(=O)Nc2ccc(OCCN3CCOCC3)c3ccccc23)cc1 [GW839464],0
17,COc1ccc(C[C@@H](CN)NC(=O)c2cc(Br)c(-c3ccnc4[nH]ccc34)s2)cc1.Cl.Cl [GSK1389063],79
18,O=C(NCCNc1ccnc(NCc2ccc(F)cc2)n1)c1cc2ccccc2s1 [GSK1379944],98.8
19,CCN(CC)CCOc1ccc(Nc2ncc3cc(-c4c(Cl)cccc4Cl)c(=O)n(C)c3n2)cc1 [SB-601273],0
20,CN(C)CCOc1ccc(-c2cc(-c3c[nH]nc3-c3ccccn3)ccn2)cc1 [GW835314],9
21,Cl.Cl.NC[C@H](Cc1ccc(C(F)(F)F)cc1)NC(=O)c1cc(Br)c(-c2ccnc3[nH]ccc23)s1 [GSK1487252],8
22,CNC(=O)c1ccccc1Sc1ccc2c(/C=C/c3ccccn3)n[nH]c2c1,18
23,CN(C)CC(O)COc1ccc(Nc2nccc(-c3cnn4nc(N5CCOCC5)ccc34)n2)cc1 (stereo not drawn) [GW767488],50
24,Cl.Cl.NC[C@H](CC1CCCCC1)NC(=O)c1cc(Br)c(-c2ccnc3[nH]ccc23)s1 [GSK1581427],26
25,Cc1ccc2c(-c3ccncc3)c(-c3ccc(F)cc3)nn2c1.Cl [GW461484],27
26,O=C(NCCCN1CCOC1=O)c1cnc(NCc2cc(Cl)ccc2Cl)nc1NC1CCCC1,3
27,CC(C)N1C(=O)Cc2cc(Nc3ncc(C(F)(F)F)c(NCc4cccc(S(C)(=O)=O)c4)n3)ccc21,19
